Measured values taken from PubChem BioAssay (NCATS).
Inconclusive results are not listed. Where a call stands in place of a potency, no number is given. Activity calls are given as the source filed them. The call rests on the fitted dose curve; in most records, active means well fitted curve in the direction sought with a large enough effect; inconclusive means small, poorly fitted or top-dose-only effect, or another doubt; inactive means no such curve, though single readings can be large; an effect the other way counts as inactive or inconclusive.

Columns and labels:
[1] = Quantitative High-Throughput drug screen in 47 multiple myeloma cell lines against the NCATS MIPE library collection: ARD_JJKsccE7 cell viability assay (AID 1918929)
Method in brief: (§1)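 Relative luminescence from CellTiter-Glo served as the viability signal, referenced to DMSO-treated (100%) and cell-free medium (0%) controls. Treatment lasted 48 hours at 37C with 500 cells per well.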

[2] = Quantitative High-Throughput drug screen in 47 multiple myeloma cell lines against the NCATS MIPE library collection: Karpas620_DSMZ cell viability assay (AID 1918959); further: nearly all actives have a fitted effect of over 30% in size
Method in brief: (§2)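 qHTS of the MIPE 4.0 collection: 500 myeloma cells/well, 48 h drug exposure at 37C in 5% CO2, then CellTiter-Glo for 5 min at room temperature before luminescence reading.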

[3] = Quantitative High-Throughput drug screen in 47 multiple myeloma cell lines against the NCATS MIPE library collection: JIM3_ECACC cell viability assay (AID 1918963; further: nearly all actives have a fitted effect of over 35% in size)
Method in brief: as §2

[4] = Quantitative High-Throughput drug screen in 47 multiple myeloma cell lines against the NCATS MIPE library collection: H1112_PLB cell viability assay (AID 1918967; further: nearly all actives have a fitted effect of over 30% in size)
Method in brief: as §1

[5] = Quantitative High-Throughput drug screen in 47 multiple myeloma cell lines against the NCATS MIPE library collection: KMS12BM_JCRB cell viability assay (AID 1918971); further: nearly all actives have a fitted effect of over 35% in size
Method in brief: (§3)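 Myeloma cells (500 per well) were exposed to MIPE 4.0 compounds by pin transfer and incubated 48 hours at 37C, 5% CO2. Viability was read as ATP by CellTiter-Glo luminescence, normalised to DMSO (100%) and media-only (0%) wells.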

[6] = Quantitative High-Throughput drug screen in 47 multiple myeloma cell lines against the NCATS MIPE library collection: KMS12PE_JCRB cell viability assay (AID 1918972); further: nearly all actives have a fitted effect of over 30% in size
Method in brief: (§4)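 Luminescent ATP measurement with CellTiter-Glo gives viability, scaled between DMSO-only wells (100%) and media-only wells (0%). Cells, 500 per well, faced library compounds for 48 hours at 37C.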

[7] = Quantitative High-Throughput drug screen in 47 multiple myeloma cell lines against the NCATS MIPE library collection: KMS26_JCRB cell viability assay (AID 1918975); further: nearly all actives have a fitted effect of over 45% in size
Method in brief: as §3

[8] = Quantitative High-Throughput drug screen in 47 multiple myeloma cell lines against the NCATS MIPE library collection: NCIH929_DSMZ cell viability assay (AID 1918978); further: nearly all actives have a fitted effect of over 35% in size
Method in brief: (§5)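 qHTS format: cells plated (500/well), pin-dosed with MIPE 4.0 compounds, kept 48 h at 37 °C. Readout was CellTiter-Glo luminescence, median RLU.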

[9] = Quantitative High-Throughput drug screen in 47 multiple myeloma cell lines against the NCATS MIPE library collection: KMM1_JCRB cell viability assay (AID 1918960); further: nearly all actives have a fitted effect of over 30% in size
Method in brief: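 Each line was plated at 500 cells/well and treated 48 h with library drugs. Viability came from CellTiter-Glo luminescence relative to DMSO and cell-free medium controls.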

[10] = Quantitative High-Throughput drug screen in 47 multiple myeloma cell lines against the NCATS MIPE library collection: INA6_PLB cell viability assay (AID 1918965; further: nearly all actives have a fitted effect of over 55% in size)
Method in brief: as §4

[11] = Quantitative High-Throughput drug screen in 47 multiple myeloma cell lines against the NCATS MIPE library collection: JJN3_DSMZ cell viability assay (AID 1918966; further: nearly all actives have a fitted effect of over 50% in size)
Method in brief: as §1

[12] = Quantitative High-Throughput drug screen in 47 multiple myeloma cell lines against the NCATS MIPE library collection: Karpas25_ECACC cell viability assay (AID 1918968; further: nearly all actives have a fitted effect of over 35% in size)
Method in brief: as §1

[13] = Quantitative High-Throughput drug screen in 47 multiple myeloma cell lines against the NCATS MIPE library collection: KMS27_JCRB cell viability assay (AID 1918970); settings: KMS27 myeloma cells, CellTiter-Glo ATP viability, 48 h; viability (% of DMSO): at 45.8 µM (top of the series); further: nearly all actives have a fitted effect of over 30% in size
Method in brief: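 CellTiter-Glo luminescence after 48 h drug exposure at 37 °C; 500 cells/well, 1536-well format, pin-tool compound addition; DMSO = 100%, media-only = 0% viability.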

[14] = Quantitative High-Throughput drug screen in 47 multiple myeloma cell lines against the NCATS MIPE library collection: KMS20_JCRB cell viability assay (AID 1918973); further: nearly all actives have a fitted effect of over 45% in size
Method in brief: as §1

[15] = Quantitative High-Throughput drug screen in 47 multiple myeloma cell lines against the NCATS MIPE library collection: MMM1_PLB cell viability assay (AID 1918976); further: nearly all actives have a fitted effect of over 35% in size
Method in brief: as §5

[16] = Quantitative High-Throughput drug screen in 47 multiple myeloma cell lines against the NCATS MIPE library collection: MOLP8_DSMZ cell viability assay (AID 1918977); further: nearly all actives have a fitted effect of over 45% in size
Method in brief: as §5

[17] = Quantitative High-Throughput drug screen in 47 multiple myeloma cell lines against the NCATS MIPE library collection: Karpas417_ECACC cell viability assay (AID 1918961); settings: Karpas417 myeloma viability, CellTiter-Glo ATP luminescence, 48 h; viability (% of DMSO): at 45.8 µM (top of the series)
Method in brief: as §4

[18] = Quantitative High-Throughput drug screen in 47 multiple myeloma cell lines against the NCATS MIPE library collection: KHM11_PLB cell viability assay (AID 1918962); further: nearly all actives have a fitted effect of over 35% in size
Method in brief: as §2

[19] = Quantitative High-Throughput drug screen in 47 multiple myeloma cell lines against the NCATS MIPE library collection: JIM1_ECACC cell viability assay (AID 1918964)
Method in brief: as §1

[20] = Quantitative High-Throughput drug screen in 47 multiple myeloma cell lines against the NCATS MIPE library collection: KMS21BM_JCRB cell viability assay (AID 1918974); settings: ATP luminescence, 48 h; viability: at 45.8 µM (top of the series)
Method in brief: as §1
Potency means the concentration at half of the fitted maximal effect.

SMILES | Potency [1] | Potency [2] | Potency [3] | Potency [4] | Potency [5] | Potency [6] | Potency [7] | Potency [8] | Potency [9] | Potency [10] | Potency [11] | Potency [12] | Potency [13] | Potency [14] | Potency [15] | Potency [16] | Potency [17] | Potency [18] | Potency [19] | Potency [20]
Oc1cc2c(cc1O)C1c3ccc(O)c(O)c3OCC1(O)C2 (configuration not stated) | inactive | inactive | inactive | inactive | inactive | inactive | inactive | inactive | – | – | – | – | – | – | – | – | – | – | – | –
C[C@H](NC(=O)C(C#N)=Cc1cccc(Br)n1)c1ccccc1 | 11.8 µM (active) | 11.8 µM (active) | 2.09 µM (active) | 2.35 µM (active) | 4.69 µM (active) | 16.6 µM (active) | 2.35 µM (active) | 1.66 µM (active) | 10.5 µM (active) | 1.87 µM (active) | 4.18 µM (active) | 2.09 µM (active) | 13.2 µM (active) | 2.35 µM (active) | 7.43 µM (active) | 2.35 µM (active) | – | – | – | –
Cn1cc(-c2ccc3ncc(Cc4ccc5ncccc5c4)n3n2)cn1 | inactive | inactive | 16.6 µM (active) | inactive | – | – | inactive | inactive | – | 13.2 µM (active) | – | inactive | – | – | – | – | – | – | – | –
CC(C=CC1=C(C)CCCC1(C)C)=CC=CC(C)=CC(=O)Nc1ccc(O)cc1 | 8.55 µM (active) | 6.05 µM (active) | 5.4 µM (active) | 19.1 µM (active) | 17.1 µM (active) | 3.82 µM (active) | 19.1 µM (active) | 21.5 µM (active) | – | 13.6 µM (active) | 21.5 µM (active) | 12.1 µM (active) | 8.55 µM (active) | 15.2 µM (active) | 21.5 µM (active) | – | 4.29 µM (active) | 17.1 µM (active) | – | –
CCc1cnn2c(NCc3ccc[n+]([O-])c3)cc(N3CCCC[C@@H]3CCO)nc12 | 0.0235 µM (active) | – | 0.0264 µM (active) | 0.0264 µM (active) | 0.0264 µM (active) | 0.0332 µM (active) | 0.0187 µM (active) | 0.0235 µM (active) | 0.0148 µM (active) | 0.0235 µM (active) | 0.0118 µM (active) | 0.0332 µM (active) | 0.0187 µM (active) | – | 0.0296 µM (active) | 0.0118 µM (active) | 0.0209 µM (active) | 0.0187 µM (active) | 14.8 nM (active) | 13.2 nM (active)
CC(=O)OCC(=O)[C@@]1(O)CC[C@H]2[C@@H]3CCC4=CC(=O)CC[C@]4(C)[C@@H]3C(=O)C[C@@]21C | inactive | inactive | – | inactive | inactive | inactive | inactive | inactive | inactive | – | inactive | inactive | – | inactive | – | inactive | – | – | inactive | –
CC(=O)OCC(=O)[C@@]12N=C(C)O[C@H]1C[C@H]1[C@@H]3CCC4=CC(=O)C=C[C@]4(C)[C@@H]3[C@@H](O)C[C@@]12C | 1.05 µM (active) | inactive | – | – | inactive | inactive | inactive | – | – | 11.8 µM (active) | – | 5.26 µM (active) | – | – | inactive | 16.6 µM (active) | – | – | – | –
CC(C)(O)[C@H]1CC[C@@](C)([C@H]2[C@@H](O)C[C@@]3(C)[C@@H]4C[C@H](O[C@@H]5O[C@H](CO)[C@@H](O)[C@H](O)[C@@H]5O)[C@H]5C(C)(C)[C@@H](O[C@@H]6OC[C@@H](O)[C@H](O)[C@@H]6O)CC[C@@]56C[C@@]46CC[C@]23C)O1 | inactive | inactive | inactive | inactive | – | – | inactive | inactive | – | inactive | 0.418 µM (active) | inactive | – | inactive | – | inactive | – | inactive | inactive | –
NC[C@H]1O[C@H](O[C@H]2[C@@H](O)[C@@H](O[C@H]3O[C@H](CO)[C@@H](O)[C@H](N)[C@@H]3O)[C@H](N)C[C@@H]2N)[C@H](N)C[C@H]1O | inactive | inactive | inactive | inactive | – | – | inactive | inactive | inactive | – | 1.87 µM (active) | inactive | inactive | inactive | 2.09 µM (active) | – | – | – | – | –
COC(=O)C=CC(=O)OC | 1.18 µM (active) | inactive | – | – | inactive | inactive | – | 0.264 µM (active) | – | 18.7 µM (active) | – | 1.48 µM (active) | – | – | – | – | 4.18 µM (active) | 18.7 µM (active) | – | –
O=C1c2c(O)cccc2[C@@H]([C@@H]2O[C@H](CO)[C@@H](O)[C@H](O)[C@H]2O)c2cc(CO)cc(O)c21 | inactive | inactive | inactive | inactive | inactive | inactive | inactive | inactive | inactive | – | – | inactive | – | inactive | – | inactive | – | – | – | –
C[C@H](CCC(=O)O)[C@H]1CC[C@H]2[C@@H]3[C@H](O)C[C@@H]4C[C@H](O)CC[C@]4(C)[C@@H]3CC[C@]12C | inactive | inactive | inactive | inactive | inactive | inactive | inactive | inactive | inactive | – | – | inactive | inactive | inactive | – | inactive | – | – | – | –
